Source: PMC4336329 (PLoS ONE, 2015)
Screen size: about 310,000 compounds; about 14,000 (4.5%) showed an effect of 50% or more. Effects have a minus sign here. For the sample, strong results were picked, then their nearest neighbours and some compounds at random.

These molecules were tested against human ether-à-go-go-related gene (hERG) potassium channel (human, UniProt Q12809) (assay: primary screen, population patch clamp on CHO cells stably expressing hERG; higher = less effect of the substance).
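Also: peak tail current of the secondary pulse compared with the same well before compound.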

human ether-à-go-go-related gene (hERG) potassium channel, sequence (Q12809 whole entry, looked up): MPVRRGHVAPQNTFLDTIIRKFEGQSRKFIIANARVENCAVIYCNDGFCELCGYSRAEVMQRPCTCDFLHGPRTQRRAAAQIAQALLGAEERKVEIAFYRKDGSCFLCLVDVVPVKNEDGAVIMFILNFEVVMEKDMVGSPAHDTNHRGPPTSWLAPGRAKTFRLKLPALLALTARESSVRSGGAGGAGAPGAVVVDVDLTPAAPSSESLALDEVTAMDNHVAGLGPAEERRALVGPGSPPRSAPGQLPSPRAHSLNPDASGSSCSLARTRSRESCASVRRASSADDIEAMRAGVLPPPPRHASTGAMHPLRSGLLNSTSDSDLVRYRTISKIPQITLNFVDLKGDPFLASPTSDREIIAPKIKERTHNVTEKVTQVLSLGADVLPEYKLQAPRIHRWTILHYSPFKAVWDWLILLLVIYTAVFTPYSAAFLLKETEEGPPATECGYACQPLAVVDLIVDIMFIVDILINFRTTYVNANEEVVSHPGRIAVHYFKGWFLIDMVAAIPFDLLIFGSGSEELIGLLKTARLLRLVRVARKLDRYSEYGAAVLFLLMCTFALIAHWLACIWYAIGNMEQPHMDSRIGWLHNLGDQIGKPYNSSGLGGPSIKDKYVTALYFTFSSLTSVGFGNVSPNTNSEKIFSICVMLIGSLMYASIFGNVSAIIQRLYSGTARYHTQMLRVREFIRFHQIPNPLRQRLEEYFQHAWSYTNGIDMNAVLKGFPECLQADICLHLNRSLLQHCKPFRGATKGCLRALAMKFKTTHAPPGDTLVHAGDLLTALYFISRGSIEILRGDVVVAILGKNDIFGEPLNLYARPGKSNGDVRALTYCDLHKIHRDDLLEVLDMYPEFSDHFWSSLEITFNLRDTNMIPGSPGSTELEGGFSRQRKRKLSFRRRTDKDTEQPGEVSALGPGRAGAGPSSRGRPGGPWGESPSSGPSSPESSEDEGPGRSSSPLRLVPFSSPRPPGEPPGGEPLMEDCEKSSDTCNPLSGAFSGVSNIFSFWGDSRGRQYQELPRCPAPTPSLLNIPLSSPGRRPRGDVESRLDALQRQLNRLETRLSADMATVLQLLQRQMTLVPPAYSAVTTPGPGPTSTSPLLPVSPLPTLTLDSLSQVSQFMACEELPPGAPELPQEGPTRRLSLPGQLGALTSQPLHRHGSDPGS

| SMILES | hERG current change (%, negative = inhibition) at 10uM |
| --- | --- |
| Cc1c(O)c(S(=O)(=O)c2ccccc2)c(=O)n(-c2ccccc2)c1-c1ccccc1 | 3.84% |
| NC(=O)CCCn1c(C(=O)c2ccc(Cl)cc2)c2ccc(C(F)(F)F)cc2[n+]1[O-] | -77.9% |
| CCN(CC(=O)Nc1c(F)cccc1F)C(=O)CCN1C(=O)c2cccc([N+](=O)[O-])c2C1=O | 16.2% |
| CC1(C)Cc2c(c(N3CCOCC3)nc3sc(C(N)=O)c(N)c23)CO1 | -5.66% |
| COc1ccc(C(=O)N/N=C(/C)c2cccc(NC(=O)c3ccncc3)c2)cc1OC | 8.48% |
| CN1CCN(CCCNC(=O)c2ccc(Cn3c(=S)[nH]c4ccc(Br)cc4c3=O)cc2)CC1 | 17.4% |
| CC1(C)Cc2c(cnn2-c2ccc(F)cc2)C(NC(=O)c2cnccn2)C1 (stereo not shown) | -37.6% |
| CC(NC(=O)c1ccccc1OC(F)F)c1ccc(-n2ccnc2)cc1 (stereo not shown) | -55% |
| CCC1(C)Cc2c(sc3nnn(CC(=O)Nc4ccccc4)c(=O)c23)CO1 (stereo not shown) | -27.3% |
| COc1ccc(Nc2ccc(Nc3ccc(OC)cc3)nn2)cc1 | 18.6% |
| Cn1c(-c2cccc([N+](=O)[O-])c2)cnc1NCc1ccc(C#N)cc1.O=C(O)C(=O)O | -75% |
| CC(CN1CCOCC1)OC(=O)/C=C/c1ccccc1.Cl (stereo not shown) | 10.1% |
| COc1ccc(CN(CCNC(=O)CCCCC(=O)NCCN(Cc2ccc(OC)cc2)C(C)C)C(C)C)cc1.Cl | -5.63% |
| Cc1ccc(N2C(=O)C(CN3CCCCC3)C2c2ccccc2)cc1 (stereo not shown) | -62.6% |
| Cc1noc(/C=C/N(C)C)c1S(=O)(=O)N1CCCC(C(=O)N2CCc3ccccc32)C1 (stereo not shown) | 13% |
| CCC(C)(C)NC(=O)CN(C(=O)CCC(=O)Nc1ccccn1)c1ccc(F)c(Cl)c1 | -1.31% |
| CN1CCc2nc(SCc3ccc(Cl)cc3)c(C#N)c(-c3cccs3)c2C1 | -66.2% |
| COCCNc1c2c(nc3c(-c4ccccc4)c(C)nn13)CCCC2 | -1.34% |
| N#CCCn1c(=S)[nH]c2ccccc21 | 12.9% |
| COc1ccc(-c2noc(N3CCC(C(=O)NCc4ccc(F)cc4)CC3)n2)cc1 | -20.4% |
| CN(Cc1ccccc1)C1CCN(Cc2ccccc2[N+](=O)[O-])CC1.O=C(O)C(=O)O | -59.6% |
| Nc1ccc(C(=O)OCC(=O)N2CCc3ccccc3C2)cc1[N+](=O)[O-] | -21.1% |
| CCN1CCN(c2ccc(S(=O)(=O)N3CCOCC3)cc2NC(=O)COc2ccc(F)cc2Cl)CC1 | -24.4% |
| Cc1ccc(S(=O)(=O)NNC(=O)c2ccc3ccccc3n2)cc1 | 3.47% |
| Cc1ccc(CN2CCN(Cc3ccncc3)CC2CCO)o1 (stereo not shown) | -8.3% |
| Cn1c(=O)n(C)c2cc(NC(=O)COc3ccc(Cl)cc3)ccc21 | -59.4% |
| CCC(=O)/C=C1\Sc2ccccc2N1CC | -3.72% |
| CCOc1cc(/C=N/NC(=O)c2ccc(CN3CCOCC3)cc2)ccc1OC | -19.1% |
